Assay results taken from PubChem BioAssay (Tox21).
Values joined by “and” are separate entries in the source; they are usually repeats but may differ in a detail not shown here. Identical values can stand only once. Results filed as inconclusive are left out. A structure can be active in one record and inactive in another. Active and inactive are the calls of the source. Unless noted, calls come from the whole dose curve; as a rule, active = well fitted curve in the direction sought with a large enough effect in the repeat runs; inconclusive = weak or mixed curves; inactive = no such curve, though single readings can be large; an effect the other way counts as inactive or inconclusive.

What was measured:
[1] = qHTS assay to identify small molecule antagonists of the androgen receptor (AR) signaling pathway using the MDA cell line in the presence of 0.5 nM R1881 - cell viability counter screen (AID 1259242); note: nearly all actives have a fitted effect of over 45% in size; note: potency is the fitted concentration of half-maximal effect
How it was run: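 Steps: plate MDA-kb2 cells, rest 5 hr at 37C without CO2; pin in compounds in DMSO; add R1881 to 0.5 nM final; incubate 16 hr; add CellTiter-Fluor, 30 min; read fluorescence.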

[2] = target: Estrogen receptor (Homo sapiens) (UniProt P03372); assay: qHTS assay to identify small molecule antagonists of the estrogen receptor alpha (ER-alpha) signaling pathway using the BG1 cell line in the presence of 0.1 nM 17-beta-estradiol (AID 1259244); note: nearly all actives have a fitted effect of over 50% in size; note: potency is the fitted concentration of half-maximal effect
Chain of Estrogen receptor (Homo sapiens) (P03372 whole entry, looked up): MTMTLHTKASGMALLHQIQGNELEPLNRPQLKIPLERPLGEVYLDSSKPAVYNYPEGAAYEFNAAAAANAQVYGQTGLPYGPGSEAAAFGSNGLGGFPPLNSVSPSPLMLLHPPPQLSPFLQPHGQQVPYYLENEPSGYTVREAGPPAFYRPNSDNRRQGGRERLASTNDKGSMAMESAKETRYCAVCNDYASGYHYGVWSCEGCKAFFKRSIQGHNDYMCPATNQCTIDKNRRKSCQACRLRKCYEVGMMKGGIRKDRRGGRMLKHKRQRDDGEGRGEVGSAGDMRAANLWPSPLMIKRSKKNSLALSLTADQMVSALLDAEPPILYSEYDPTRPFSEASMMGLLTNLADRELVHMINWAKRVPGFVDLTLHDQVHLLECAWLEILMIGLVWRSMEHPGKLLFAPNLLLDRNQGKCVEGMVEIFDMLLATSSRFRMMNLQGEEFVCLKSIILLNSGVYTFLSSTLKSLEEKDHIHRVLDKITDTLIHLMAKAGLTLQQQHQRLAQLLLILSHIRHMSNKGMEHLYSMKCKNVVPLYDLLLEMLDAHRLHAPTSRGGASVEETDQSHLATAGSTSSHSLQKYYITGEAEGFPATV
How it was run: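 Antagonist mode: compounds in DMSO are pinned onto VM7Luc4E2 reporter cells, 0.1 nM final 17beta-estradiol is added, and after 22 h at 37C luciferase luminescence is measured with ONE-Glo.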

[3] = qHTS assay to identify small molecule HDAC inhibitors (AID 1259364); note: potency is the fitted concentration of half-maximal effect;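 note: wild-type HCT-116 cells with endogenous class I/II HDAC activity; nearly all actives have a fitted effect of over 45% in size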
How it was run: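 Cells (HCT-116, wild type) are seeded at 1,500 per well, incubated overnight, treated with compound in DMSO for 2 hr, then developed with HDAC-Glo I/II reagent for 30 min at room temperature.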

[4] = qHTS assay to identify small molecule HDAC inhibitors - cell viability counter screen (AID 1259365); note: series mostly up to about 92 µM; nearly all actives have a fitted effect of over 50% in size
How it was run: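 Viability readout: CellTiter-Glo luminescence. Wild-type HCT-116 cells, 2hr compound treatment following overnight attachment at 37 C.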

[5] = qHTS assay to identify small molecule agonists of the sonic hedgehog signaling (Shh) pathway - cell viability counter screen (AID 1259366); note: nearly all actives have a fitted effect of over 50% in size; note: potency is the fitted concentration of half-maximal effect
How it was run: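 Viability measured fluorometrically (CellTiter-Fluor, 1hr, 37C) in 3T3 Gli1-Luc reporter cells after 23hr compound exposure within a 24hr incubation at 37C/5% CO2.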

[6] = qHTS assay to identify small molecule antagonists of the sonic hedgehog signaling (Shh) pathway - cell viability counter screen (AID 1259367); note: nearly all actives have a fitted effect of over 55% in size; note: potency is the fitted concentration of half-maximal effect
How it was run: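 Tox21 library chemicals were tested on a Gli1-Luc NIH/3T3 clone (2,000 cells/well) stimulated by conditioned medium; viability was quantified as fluorescence from CellTiter-Fluor reagent added at 23 hr.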

[7] = qHTS assay to identify small molecule agonists of the sonic hedgehog signaling (Shh) pathway (AID 1259368; calls by dose curve; note: nearly all actives have a fitted effect of over 15% in size; note: potency is the fitted concentration of half-maximal effect)
How it was run: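 Cells of a mouse NIH/3T3 clone stably expressing luciferase under the Gli1 transcriptional response element are exposed to test chemicals for 24 hr at 37 C. Pathway activation is detected as a rise in luminescence.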

[8] = qHTS assay to identify small molecule antagonists of the sonic hedgehog signaling (Shh) pathway (AID 1259369; calls by dose curve; note: nearly all actives have a fitted effect of over 45% in size; note: potency is the fitted concentration of half-maximal effect)
How it was run: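 Cells are plated and held 4hr at 37 C, compounds (DMSO) are pinned in, conditioned medium is added to stimulate the pathway, and after 24hr luciferase reagent is added for 30min before luminescence is read.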

[9] = qHTS assay to identify small molecule agonists of the androgen receptor (AR) signaling pathway in the presence of an antagonist - cell viability counter screen (AID 1259379); note: nearly all actives have a fitted effect of over 25% in size; note: potency is the fitted concentration of half-maximal effect
How it was run: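 Cytotoxicity is assessed by CellTiter-Fluor in MDA-kb2 cells carrying an MMTV-driven luciferase reporter. Cells receive 3.0uM nilutamide plus compounds at 15 concentrations and incubate 16 hr at 37C without CO2 before fluorescence reading.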

[10] = qHTS assay to identify small molecule agonists of the estrogen receptor beta (ER-beta) signaling pathway - cell viability counter screen (AID 1259380); note: nearly all actives have a fitted effect of over 30% in size; note: potency is the fitted concentration of half-maximal effect
How it was run: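 Cytotoxicity is measured in parallel with the reporter screen: after 16 hr compound exposure at 37C and a 2 hr LiveBLAzer step, CellTiter-Glo is added to the same ER-beta-UAS-bla HEK293T wells and luminescence read after 30 min.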

[11] = qHTS assay to identify small molecule antagonists of the estrogen receptor beta (ER-beta) signaling pathway - cell viability counter screen (AID 1259382); note: nearly all actives have a fitted effect of over 55% in size; note: potency is the fitted concentration of half-maximal effect
How it was run: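 Cytotoxicity counter screen multiplexed with the beta-lactamase antagonist assay: GripTite HEK293T ER-beta-bla cells were treated 16 hr with test chemicals in the presence of 1nM 17-beta-estradiol, and viability was measured by CellTiter-Glo.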

[12] = target: Estrogen receptor (Homo sapiens) (UniProt P03372); assay: qHTS assay to identify small molecule agonists of the estrogen receptor alpha (ER-alpha) signaling pathway in the presence of an antagonist (AID 1259383; calls by dose curve; note: top concentration of the series differs between compounds; nearly all actives have a fitted effect of over 15% in size)
How it was run: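 Agonist-mode confirmation in the presence of the ER antagonist ICI-182,780 at 10.0nM final. Breast-derived VM7Luc4E2 reporter cells were exposed to compounds for 22hr, and ERE-driven luciferase was quantified by luminescence.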

[13] = qHTS assay to identify small molecule agonists or antagonists of the thyroid stimulating hormone receptor (TSHR) signaling pathway - wild type cell line counter screen (AID 1259384; calls by dose curve)
How it was run: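 Wild-type Hek293 cells, 800/well, 18 h at 37C, then compound with Ro20-1724 for 30 min RT. cAMP by HTRF (cAMP-d2/anti-cAMP cryptate), 1 h RT, fluorescence read. 15 concentrations, triplicates.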

[14] = target: Thyrotropin receptor (Homo sapiens) (UniProt P16473); assay: qHTS assay to identify small molecule antagonists of the thyroid stimulating hormone receptor (TSHR) signaling pathway (AID 1259385; calls by dose curve; note: nearly all actives have a fitted effect of over 20% in size)
Chain of Thyrotropin receptor (Homo sapiens) (P16473 whole entry, looked up): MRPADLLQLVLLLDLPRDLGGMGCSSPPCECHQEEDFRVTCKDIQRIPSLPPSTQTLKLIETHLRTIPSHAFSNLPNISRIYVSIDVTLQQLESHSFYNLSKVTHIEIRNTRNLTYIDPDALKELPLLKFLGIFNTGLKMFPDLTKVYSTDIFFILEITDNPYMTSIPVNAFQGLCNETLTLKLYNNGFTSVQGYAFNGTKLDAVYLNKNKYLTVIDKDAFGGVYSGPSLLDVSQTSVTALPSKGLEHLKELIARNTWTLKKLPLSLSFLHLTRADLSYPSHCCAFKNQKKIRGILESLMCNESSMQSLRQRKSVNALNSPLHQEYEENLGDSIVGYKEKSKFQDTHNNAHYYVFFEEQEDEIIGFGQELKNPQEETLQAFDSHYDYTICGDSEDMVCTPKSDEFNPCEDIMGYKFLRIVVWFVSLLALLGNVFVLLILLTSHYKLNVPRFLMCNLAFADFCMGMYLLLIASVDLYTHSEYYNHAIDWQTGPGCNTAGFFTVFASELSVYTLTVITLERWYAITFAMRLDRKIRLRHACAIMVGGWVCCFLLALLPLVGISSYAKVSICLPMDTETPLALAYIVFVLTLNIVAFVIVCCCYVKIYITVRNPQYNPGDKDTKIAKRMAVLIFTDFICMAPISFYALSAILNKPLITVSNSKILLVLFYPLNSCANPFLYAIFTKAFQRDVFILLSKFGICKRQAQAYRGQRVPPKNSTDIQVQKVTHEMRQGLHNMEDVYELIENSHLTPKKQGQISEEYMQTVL
How it was run: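 TSHR-HEK293 cells (800/well) plated 18 h, then compounds with Ro20-1724 and TSH at 1.5 ng/mL final, 30 min at room temperature. cAMP quantified by HTRF (cAMP-d2/anti-cAMP-cryptate, 1 h); 15 concentrations in triplicate.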

[15] = qHTS assay to identify small molecule agonists of the estrogen receptor alpha (ER-alpha) signaling pathway in the presence of an antagonist - cell viability counter screen (AID 1259386);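 note: cells exposed to compounds for 22 h at 37 °C before the viability read; nearly all actives have a fitted effect of over 30% in size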; note: potency is the fitted concentration of half-maximal effect
How it was run: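 Cytotoxicity was measured in parallel with the ERE-luciferase agonist screen, in the same wells. The cells were VM7Luc4E2, which endogenously express ER-alpha, and treatment was with compounds plus 10.0nM ICI-182,780 for 22hr.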

[16] = target: Androgen receptor (Homo sapiens) (UniProt P10275); assay: qHTS assay to identify small molecule agonists of the androgen receptor (AR) signaling pathway in the presence of an antagonist (AID 1259381; calls by dose curve; note: nearly all actives have a fitted effect of over 15% in size)
Chain of Androgen receptor (Homo sapiens) (P10275 whole entry, looked up): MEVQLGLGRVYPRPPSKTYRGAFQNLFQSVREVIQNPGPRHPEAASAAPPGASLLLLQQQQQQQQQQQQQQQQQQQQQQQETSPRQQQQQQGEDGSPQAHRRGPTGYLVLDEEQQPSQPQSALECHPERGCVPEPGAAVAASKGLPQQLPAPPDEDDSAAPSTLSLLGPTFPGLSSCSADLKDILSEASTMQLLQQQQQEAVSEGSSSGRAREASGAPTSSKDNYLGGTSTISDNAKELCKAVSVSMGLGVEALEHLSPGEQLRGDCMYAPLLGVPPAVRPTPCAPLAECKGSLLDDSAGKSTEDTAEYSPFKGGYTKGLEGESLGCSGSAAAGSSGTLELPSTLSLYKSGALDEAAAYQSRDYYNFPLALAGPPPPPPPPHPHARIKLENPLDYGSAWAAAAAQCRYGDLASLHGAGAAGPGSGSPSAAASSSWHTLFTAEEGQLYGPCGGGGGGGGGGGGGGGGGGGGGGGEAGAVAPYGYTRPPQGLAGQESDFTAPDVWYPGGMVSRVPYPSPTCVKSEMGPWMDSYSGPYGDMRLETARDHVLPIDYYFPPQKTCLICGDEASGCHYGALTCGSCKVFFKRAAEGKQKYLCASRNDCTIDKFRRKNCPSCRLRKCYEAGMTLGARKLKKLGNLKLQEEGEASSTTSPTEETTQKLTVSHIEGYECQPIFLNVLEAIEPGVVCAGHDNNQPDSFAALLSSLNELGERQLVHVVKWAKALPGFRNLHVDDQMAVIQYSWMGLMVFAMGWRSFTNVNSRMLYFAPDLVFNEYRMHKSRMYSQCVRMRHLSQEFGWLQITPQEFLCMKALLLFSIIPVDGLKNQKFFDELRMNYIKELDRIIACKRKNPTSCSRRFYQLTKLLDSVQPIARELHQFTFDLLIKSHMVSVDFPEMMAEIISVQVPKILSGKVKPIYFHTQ
How it was run: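 Agonist-mode confirmation screen: human MDA-kb2 cells stably expressing luciferase under an MMTV promoter bearing AR and GR response elements, co-treated with 3.0uM nilutamide (final). Luminescence measured after 16hr compound incubation.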

[17] = target: Estrogen receptor beta (Homo sapiens) (UniProt Q92731); assay: qHTS assay to identify small molecule agonists of the estrogen receptor beta (ER-beta) signaling pathway (AID 1259377; active = well fitted activation curve with a large enough effect in the signal ratio in the repeat runs, not every such curve was filed as active; the % refers to the signal ratio; note: potency is the fitted concentration of half-maximal effect)
Chain of Estrogen receptor beta (Homo sapiens) (Q92731 whole entry, looked up): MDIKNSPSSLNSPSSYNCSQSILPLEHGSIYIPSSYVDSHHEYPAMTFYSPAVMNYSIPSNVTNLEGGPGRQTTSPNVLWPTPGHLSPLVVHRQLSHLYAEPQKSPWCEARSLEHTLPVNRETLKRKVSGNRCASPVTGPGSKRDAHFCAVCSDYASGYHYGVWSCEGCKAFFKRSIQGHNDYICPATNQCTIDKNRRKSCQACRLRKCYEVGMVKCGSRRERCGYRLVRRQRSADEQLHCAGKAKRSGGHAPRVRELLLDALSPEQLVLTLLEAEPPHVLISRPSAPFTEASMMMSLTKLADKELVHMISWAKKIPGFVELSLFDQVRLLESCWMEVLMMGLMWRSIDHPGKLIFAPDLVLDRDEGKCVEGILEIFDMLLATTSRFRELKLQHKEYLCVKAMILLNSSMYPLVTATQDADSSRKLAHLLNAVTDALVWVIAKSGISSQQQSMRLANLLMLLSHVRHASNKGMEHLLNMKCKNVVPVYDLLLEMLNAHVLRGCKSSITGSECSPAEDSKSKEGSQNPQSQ
How it was run: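 A UAS-controlled beta-lactamase reporter in ER-beta-UAS-bla HEK293T cells reports receptor activation. Compounds act for 16 hr at 37C in 2% charcoal-stripped serum, and a FRET substrate is read by fluorescence after 2 hours.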

[18] = target: Estrogen receptor beta (Homo sapiens) (UniProt Q92731); assay: qHTS assay to identify small molecule antagonists of the estrogen receptor beta (ER-beta) signaling pathway (AID 1259378; active = well fitted inhibition curve with a large enough effect in the signal ratio in the repeat runs, not every such curve was filed as active; the % refers to the signal ratio; note: potency is the fitted concentration of half-maximal effect)
How it was run: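 ER-beta-UAS-bla HEK293T cells in 2% charcoal-stripped FBS medium treated with compound plus 1nM final 17-beta-estradiol for 16 hr at 37C. Beta-lactamase reporter read by FRET substrate fluorescence after 2 hours at room temperature.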

[19] = qHTS assay to identify small molecule phospholipidosis (PLD) inducers (AID 1259344; active = well fitted curve in the direction sought with a large enough effect; an effect the other way counts as inactive or inconclusive)
How it was run: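 Image-based: LipidTOX Red pit count/intensity per well and per cell; HepG2, 24 h compound at 37 C, PFA fixation, Hoechst counterstain.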
% is set by controls: 0 for no effect and ±100 for the full control effect.

OC/C=C/CO
inactive: Potency [1] | Potency [2] | Potency [3] | Potency [4] | Potency [5] | Potency [6] | Potency [7] | Potency [8] | Potency [9] | Potency [10] | Potency [11] | Potency [12] | outcome [13] | Potency [14] | Potency [15]

CCCC(=O)OCOC(=O)C1=C(C)NC(C)=C(C(=O)OC)C1c1cccc(Cl)c1Cl (configuration not stated)
inactive: Potency [1] | Potency [2] | Potency [3] | Potency [4] | Potency [5] | Potency [6] | Potency [7] | Potency [9] | Potency [10] | outcome [16] | Potency [11] | Potency [12] | outcome [13] | Potency [14] | Potency [15]

OC12N=C(c3ccccc3)SC1Cc1cc(Cl)ccc12 (configuration not stated)
inactive: Potency [1] | Potency [2] | Potency [4] | Potency [5] | Potency [6] | Potency [8] | Potency [17] | Potency [9] | Potency [11] | Potency [15]
active: Potency [3] 27.3 µM | Potency [7] 2.73 µM | Potency [18] 61.1 µM

CCCCCC/C=C\CCCCCCCC(=O)O
inactive: Potency [1] | Potency [2] | Potency [3] | Potency [4] | Potency [5] | Potency [6] | Potency [7] | Potency [8] | Potency [17] | Potency [9] | Potency [11] | outcome [13] | Potency [14]

C1CCC(SSC2CCCCC2)CC1
inactive: Potency [1] | Potency [2] | Potency [3] | Potency [4] | Potency [5] | Potency [6] | Potency [7] | Potency [8] | Potency [17] | Potency [18] | Potency [9] | Potency [11] | Potency [12] | outcome [13] | Potency [14] | Potency [15]

S=c1nccc[nH]1
inactive: Potency [1] | Potency [2] | Potency [3] | Potency [4] | Potency [5] | Potency [6] | Potency [7] | Potency [17] | Potency [9] | Potency [10] | Potency [11] | Potency [12] | Potency [15]

Cc1c(C)c([N+](=O)[O-])c(C(C)(C)C)c([N+](=O)[O-])c1C
inactive: Potency [1] | Potency [2] | Potency [3] | Potency [4] | Potency [5] | Potency [6] | Potency [7] | Potency [8] | Potency [17] | Potency [9] | Potency [10] | Potency [11] | Potency [12] | outcome [13] | Potency [14] | Potency [15]

COc1cc(C)ccc1O
inactive: Potency [1] | Potency [2] | Potency [3] | Potency [4] | Potency [5] | Potency [6] | Potency [7] | Potency [8] | Potency [9] | Potency [10] | Potency [11] | Potency [12] | outcome [13] | Potency [14] | Potency [15]

CC(C)(C)c1csc(-c2cc3cc(OCc4ccccc4CC(=O)O)ccc3o2)n1
active: Potency [10] 4.86 µM | Potency [11] 27.3 µM
inactive: Potency [1] | Potency [2] | Potency [3] | Potency [4] | Potency [5] | Potency [6] | Potency [7] | Potency [17] | Potency [12] | outcome [13] | Potency [15]

CCCC[P+](C)(CCCC)CCCC
inactive: Potency [1] | Potency [2] | Potency [3] | Potency [4] | Potency [5] | Potency [6] | Potency [17] | Potency [9] | Potency [10] | Potency [11] | Potency [12] | outcome [13] | Potency [14] | Potency [15]
active: Potency [7] 19.6 µM

CCN(CCN)c1cccc(C)c1
active: Potency [8] 7.77 µM
inactive: Potency [1] | Potency [2] | Potency [3] | Potency [4] | Potency [5] | Potency [6] | Potency [7] | Potency [9] | outcome [13] | Potency [14] | Potency [15]

COc1cccc2c1C(=O)c1c(O)c3c(c(O)c1C2=O)C[C@@](O)(C(C)=O)C[C@@H]3O[C@H]1C[C@H](N)[C@H](O)[C@H](C)O1
active: Potency [1] 48.9 µM | Potency [5] 615 nM and 2.11 µM | Potency [6] 1.09 µM and 1.88 µM | Potency [9] 30.8 µM and 11.9 µM | Potency [15] 27.5 µM and 21.1 µM
77.4 µM (active) and inactive: Potency [10]
inactive: PLD induction [19] -3.33% [at 7.66 µM] | Potency [3] | Potency [4] | Potency [7] | Potency [11]

CC(N=C(NC#N)Nc1ccncc1)C(C)(C)C (configuration not stated)
inactive: Potency [1] | Potency [19] | Potency [3] | Potency [4] | Potency [5] | Potency [6] | Potency [7] | Potency [8] | Potency [9] | Potency [10] | Potency [11] | Potency [14] | Potency [15]

O=C(O)c1ccc2cc(C(=O)O)ccc2c1
inactive: Potency [1] | Potency [2] | Potency [4] | Potency [6] | Potency [7] | Potency [8] | Potency [17] | Potency [18] | Potency [9] | Potency [11] | Potency [12] | outcome [13] | Potency [15]

CN(C)C(=O)COC(=O)Cc1ccc(OC(=O)c2ccc(N=C(N)N)cc2)cc1
active: Potency [3] 0.0376 µM
inactive: Potency [1] | Potency [19] | Potency [4] | Potency [5] | Potency [6] | Potency [7] | Potency [8] | Potency [17] | Potency [9] | Potency [10] | Potency [11] | outcome [13] | Potency [14] | Potency [15]

O=C(c1ccc(O)c(O)c1)c1ccc(O)cc1O
active: Potency [2] 61 µM | Potency [3] 24.3 µM | Potency [8] 2.43 µM | Potency [17] 1.37 µM | Potency [9] 68.5 µM
inactive: Potency [1] | Potency [7] | Potency [10] | Potency [11]
